Consider 40 molecules from PubChem BioAssay.

As a reminder, the inhibition is the change of the read-out against control, counted positive when it falls.

Structures are written as SMILES. Values without a mark were called inactive. The source made the active and inactive calls.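 Rule for the calls, unless noted: active = inhibition above 50%; inactive = the rest.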

The first test is described as follows: antimalarial activity against Dd2 strain (AID 2302;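 active = growth inhibition above 50% at the single 2 µM test dose, taken to imply half-maximal potency below 2 µM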;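 note: 0% = DMSO untreated growth and 100% = chloroquine plus artemisinin killed control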). Particulars: P. falciparum Dd2 in RBCs, LDH growth readout, 72 h; at 2 µM; hits give high values.
With `Cc1cc(OCCN2CCCCC2)ccc1NC(=O)c1cccc2c(=O)n(Cc3ccc(Cl)cc3)cnc12`, the growth inhibition is 56% (active).
The same measure, in the same setting: in the case of `COc1ccc(CNCc2ccccc2)cc1-c1ccc(S(=O)(=O)NCCN2CCCC2)c(C)c1` it was 50% (active); in that of `COc1cc2ncnc(Nc3ccc(OCc4ccccc4)c(C(F)(F)F)c3)c2cc1OC`, 78% (active).
Same read-out and setting: in the case of `c1cc(CNC2Cc3ccccc3C2)cc(-c2cnc(N3CCNCC3)nc2)c1` it was 65% (active); in that of `COc1ccc(NC(=O)[C@H](CC(C)C)Nc2cc(C)nc(Nc3ccccc3)n2)cc1`, 92% (active).
For `O=C(Nc1cccc(-c2ccc(NCCCN3CCCC3)nc2)c1)c1ccccc1`, the growth inhibition was 21%.
On the same count and under the same terms, then `CNC(=S)NN=C(C)c1ccccn1`, with 99% (active); and `CCN(CC)CCN(Cc1ccc(-c2ccc(C(F)(F)F)cc2)cc1)C(=O)Cn1c(CCc2c(F)cc(F)cc2F)nc(=O)c2ccccc21`, with 26%.
With `Cc1cc(NCCC(=O)Nc2ccccc2)nc(NCCOc2ccccc2)n1`, the growth inhibition is 9%.
The same measure, in the same setting: in the case of `CCOC(=O)c1[nH]c2ccc(F)cc2c1NC(=O)CN1CCN(c2cccc(C(F)(F)F)c2)CC1` it was 90% (active).
Same read-out and setting: then `C=CCOc1ccc2ccccc2c1CNCCCCCCNCc1c(OCC=C)ccc2ccccc12`, with 98% (active).
The same measure, in the same setting: then `Cc1cc(N2CCOCC2)nc(Nc2ccc(NC(=O)Nc3ccc(F)cc3)cc2)n1`, with 34%.
As to `CC(C)CNCc1cccc(-c2cccc(CN(CCN(C)C)C(=O)Nc3ccccc3)c2)c1`, the growth inhibition was 62% (active).
On the same count and under the same terms, then `CC(C)(C)NCC(O)COc1ccc(Cl)cc1C1=NNC(=O)CC1` (stereo not given), with -1%; and `Cc1cc(CNCCCCCCNCc2ccc(Cl)cc2)ccc1O`, with 0%.
On the same count and under the same terms, in the case of `CC(=O)Nc1ccc(CNCCc2ccc(NC(=O)c3cc(Cl)cc(Cl)c3)cc2)cc1` it was 31%; in that of `NS(=O)(=O)c1cccc(-c2ccc3nccc(-c4cccc(S(N)(=O)=O)c4)c3c2)c1`, 99% (active); in that of `CC(=O)Nc1ccc(C(=O)Nc2cccc(-c3ccc(-c4nc5ccc(C(F)(F)F)cc5[nH]4)s3)c2)cn1`, 98% (active).
Consider `COC(=O)c1cccc(CN(CCC(O)(C(F)(F)F)C(F)(F)F)C(=O)CC2CCCC2)c1`, for which the growth inhibition was 53% (active).
For the molecule `Cc1cc(C2CCN(CCCCNC(=O)c3ccc(NC(=O)c4ccc(Cl)cc4)cc3)CC2)c(C)cc1OCc1ccccn1`, the growth inhibition is 65% (active).
Still for that read-out and setting: then `CC(=O)Nc1ccc(C(=O)Nc2ccc(-c3cccc(-c4nc5ccc(C(F)(F)F)cc5[nH]4)c3)cc2)cn1`, with 98% (active).
On to `Cc1cccc2[nH]c(-c3cccc(-c4ccc(NC(=O)Nc5cccc(C#N)c5)cc4)c3)nc12`, for which the growth inhibition is 91% (active).
Same read-out and setting: in the case of `CN(C)CCN1CCN(CCCN2c3ccccc3Sc3ccc(C(F)(F)F)cc32)CC1` it was 61% (active); in that of `COc1cc(C)nc2ccc(NC(=O)COCC(=O)Nc3ccc4nc(C)cc(OC)c4c3)cc12`, 41%.
Still for that read-out and setting: then `Cc1nnc(N2C(=N)SC(=Cc3ccc(-c4ccc(OC(F)(F)F)cc4)o3)C2=O)s1`, with 58% (active); and `CCCNC(=O)c1cncc(-c2ccc(CNCCCc3ccccc3)cc2)c1`, with 29%; and `CC(C)CCN(Cc1cncn1Cc1cccc(C(F)(F)F)c1)C(=O)c1cncc(-c2ccccc2)c1`, with 4%.
For `COc1ccc(CNCc2ccc(F)cc2)cc1-c1cccc(S(=O)(=O)NCCN2CCCC2)c1`, the growth inhibition was 54% (active).
Still for that read-out and setting: in the case of `CN(C)c1ccc(-c2csc(C(=O)NC3CCN(Cc4ccc(C(C)(C)C)cc4)C3)c2)cc1` (stereo not given) it was 50% (active).
Still for that read-out and setting: then `Cc1ccc(S(=O)Cc2ccc(Cl)cc2)cc1` (stereo not given), with 5%; and `CCN(CC)CCNC(=O)c1ccc(NC(=O)c2cc3c(C)nn(-c4ccc(Cl)cc4)c3s2)cc1`, with 78% (active).
Consider `Cc1cccc(CN2CCCN(Cc3ccc(C(=O)Nc4ccc(Cl)cc4)cc3)CC2)c1`, for which the growth inhibition was 17%.
On the same count and under the same terms, then `OC(CNCc1ccccc1OCc1ccccc1)c1cccc(C(F)(F)F)c1` (stereo not given), with 99% (active).
Still for that read-out and setting: in the case of `CS(=O)(=O)CCNCc1ccc(-c2ccc3c(Nc4ccc(Cl)cc4F)ccnc3c2)o1` it was 98% (active); in that of `CC1(C)N=C(N)N=C(N)N1OCc1nc(N)nc(Nc2ccccc2)n1`, -4%.
For `CCCCCCNC(=O)c1nn(CCN2CCC(N3CCCC3)CC2)cc1-c1ccc(Cl)c(Cl)c1`, the growth inhibition is 33%.
Same read-out and setting: then `Cc1cccc(-c2nn(-c3ccccc3)c3[nH]c(=O)c(CNC4CCCC4)cc23)c1`, with 97% (active); and `O=C(NC1CCN(c2ccnc3ccccc23)C1)c1cccc(C(F)(F)F)c1` (stereo not given), with 86% (active).
Still for that read-out and setting: in the case of `CSc1cccc(NC(=O)c2cc3ccccc3oc2=O)c1` it was 75% (active); in that of `Cc1cc(Nc2cc(Cl)cc(Cl)c2)nc(N)n1`, 28%.

A further test in a line: HepG2 cytotoxicity, primary screen, cytotoxicity control for P. falciparum antimalarial project, cell-based, ATP luminescence (AID 2303).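 Note: 0% = DMSO wells and 100% = digitonin-killed cells.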 As to conditions: HepG2 viability, 24-48 h, at 10 µM, hits give high values.
Take `Cc1cc(OCCN2CCCCC2)ccc1NC(=O)c1cccc2c(=O)n(Cc3ccc(Cl)cc3)cnc12`: the inhibition is 100% (active).
Same read-out and setting: in the case of `COc1ccc(CNCc2ccccc2)cc1-c1ccc(S(=O)(=O)NCCN2CCCC2)c(C)c1` it was 33%.
Same read-out and setting: in the case of `COc1cc2ncnc(Nc3ccc(OCc4ccccc4)c(C(F)(F)F)c3)c2cc1OC` it was 8%; in that of `c1cc(CNC2Cc3ccccc3C2)cc(-c2cnc(N3CCNCC3)nc2)c1`, 43%.
Same read-out and setting: in the case of `COc1ccc(NC(=O)[C@H](CC(C)C)Nc2cc(C)nc(Nc3ccccc3)n2)cc1` it was 25%; in that of `O=C(Nc1cccc(-c2ccc(NCCCN3CCCC3)nc2)c1)c1ccccc1`, 22%.
For `CNC(=S)NN=C(C)c1ccccn1`, the inhibition was 64% (active).
Same read-out and setting: then `CCN(CC)CCN(Cc1ccc(-c2ccc(C(F)(F)F)cc2)cc1)C(=O)Cn1c(CCc2c(F)cc(F)cc2F)nc(=O)c2ccccc21`, with 39%.
Same read-out and setting: then `Cc1cc(NCCC(=O)Nc2ccccc2)nc(NCCOc2ccccc2)n1`, with 5%; and `CCOC(=O)c1[nH]c2ccc(F)cc2c1NC(=O)CN1CCN(c2cccc(C(F)(F)F)c2)CC1`, with 12%.
Turning to `C=CCOc1ccc2ccccc2c1CNCCCCCCNCc1c(OCC=C)ccc2ccccc12`, the inhibition is 99% (active).
Still for that read-out and setting: in the case of `Cc1cc(N2CCOCC2)nc(Nc2ccc(NC(=O)Nc3ccc(F)cc3)cc2)n1` it was 35%.
With `CC(C)CNCc1cccc(-c2cccc(CN(CCN(C)C)C(=O)Nc3ccccc3)c2)c1`, the inhibition was 34%.
As for `CC(C)(C)NCC(O)COc1ccc(Cl)cc1C1=NNC(=O)CC1` (stereo not given), the inhibition is 6%.
On the same count and under the same terms, then `Cc1cc(CNCCCCCCNCc2ccc(Cl)cc2)ccc1O`, with 23%; and `CC(=O)Nc1ccc(CNCCc2ccc(NC(=O)c3cc(Cl)cc(Cl)c3)cc2)cc1`, with 10%.
On the same count and under the same terms, in the case of `NS(=O)(=O)c1cccc(-c2ccc3nccc(-c4cccc(S(N)(=O)=O)c4)c3c2)c1` it was 40%; in that of `CC(=O)Nc1ccc(C(=O)Nc2cccc(-c3ccc(-c4nc5ccc(C(F)(F)F)cc5[nH]4)s3)c2)cn1`, 42%.
Regarding `COC(=O)c1cccc(CN(CCC(O)(C(F)(F)F)C(F)(F)F)C(=O)CC2CCCC2)c1`, the inhibition is -1%.
The same measure, in the same setting: then `Cc1cc(C2CCN(CCCCNC(=O)c3ccc(NC(=O)c4ccc(Cl)cc4)cc3)CC2)c(C)cc1OCc1ccccn1`, with 18%.
Still for that read-out and setting: then `CC(=O)Nc1ccc(C(=O)Nc2ccc(-c3cccc(-c4nc5ccc(C(F)(F)F)cc5[nH]4)c3)cc2)cn1`, with 29%; and `Cc1cccc2[nH]c(-c3cccc(-c4ccc(NC(=O)Nc5cccc(C#N)c5)cc4)c3)nc12`, with 50% (active); and `CN(C)CCN1CCN(CCCN2c3ccccc3Sc3ccc(C(F)(F)F)cc32)CC1`, with 98% (active).
Same read-out and setting: in the case of `COc1cc(C)nc2ccc(NC(=O)COCC(=O)Nc3ccc4nc(C)cc(OC)c4c3)cc12` it was 67% (active); in that of `Cc1nnc(N2C(=N)SC(=Cc3ccc(-c4ccc(OC(F)(F)F)cc4)o3)C2=O)s1`, 37%.
As to `CCCNC(=O)c1cncc(-c2ccc(CNCCCc3ccccc3)cc2)c1`, the inhibition was -13%.
The same measure, in the same setting: then `CC(C)CCN(Cc1cncn1Cc1cccc(C(F)(F)F)c1)C(=O)c1cncc(-c2ccccc2)c1`, with 15%; and `COc1ccc(CNCc2ccc(F)cc2)cc1-c1cccc(S(=O)(=O)NCCN2CCCC2)c1`, with 43%; and `CN(C)c1ccc(-c2csc(C(=O)NC3CCN(Cc4ccc(C(C)(C)C)cc4)C3)c2)cc1` (stereo not given), with 26%.
On the same count and under the same terms, in the case of `Cc1ccc(S(=O)Cc2ccc(Cl)cc2)cc1` (stereo not given) it was 8%; in that of `CCN(CC)CCNC(=O)c1ccc(NC(=O)c2cc3c(C)nn(-c4ccc(Cl)cc4)c3s2)cc1`, 24%.
Regarding `Cc1cccc(CN2CCCN(Cc3ccc(C(=O)Nc4ccc(Cl)cc4)cc3)CC2)c1`, the inhibition is 54% (active).
The same measure, in the same setting: then `OC(CNCc1ccccc1OCc1ccccc1)c1cccc(C(F)(F)F)c1` (stereo not given), with 12%.
Still for that read-out and setting: in the case of `CS(=O)(=O)CCNCc1ccc(-c2ccc3c(Nc4ccc(Cl)cc4F)ccnc3c2)o1` it was 6%; in that of `CC1(C)N=C(N)N=C(N)N1OCc1nc(N)nc(Nc2ccccc2)n1`, 3%.
The same measure, in the same setting: then `CCCCCCNC(=O)c1nn(CCN2CCC(N3CCCC3)CC2)cc1-c1ccc(Cl)c(Cl)c1`, with 31%.
`Cc1cccc(-c2nn(-c3ccccc3)c3[nH]c(=O)c(CNC4CCCC4)cc23)c1`: the inhibition was 18%.
Still for that read-out and setting: then `O=C(NC1CCN(c2ccnc3ccccc23)C1)c1cccc(C(F)(F)F)c1` (stereo not given), with 28%; and `CSc1cccc(NC(=O)c2cc3ccccc3oc2=O)c1`, with -4%; and `Cc1cc(Nc2cc(Cl)cc(Cl)c2)nc(N)n1`, with -12%.
